Test [1] is described as follows: inhibitors of TNFa-induced NFkB p65 translocation, primary screen, imaging, HUVEC, MLSMR starter and 10KST1 sets (AID 438;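 active = inhibition above 20% together with a positive visual image hit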;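 also: compound added about 3h40 before a 20 min TNFalpha stimulation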;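 as to inhibition: signal is the nuclear over cytoplasmic p65 intensity ratio per well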). Conditions: HUVEC TNFa-induced p65 nuclear translocation; cell count: measured here: nuclei count (cytotoxicity indicator), at 2.08 µM; inhibition: at 2 µM, stronger effect = higher value, 0% TNFa-plus-vehicle, 100% no-TNFa wells.
A short description of test [2]: inhibitors of mutant huntingtin aggregation, primary screen, imaging, exon1htt(103Q)mCFP cells, high-content imaging (AID 483;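 active = visual image review flags a hit and inhibition of aggregation exceeds 20%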;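 also: compound exposure lasted 3 days before fixation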;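 as to nuclei count: percent of the per-plate median nuclei count of sample wells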). Conditions: exon1htt(103Q)mCFP cell line, aggregate imaging, at 2 µM; inhibition of aggregation: stronger effect = higher value; nuclei count: measured here: cell count, toxicity.
The nature of test [3]: inhibitors of E-selectin induction by TNFa, primary screen, imaging, HUVEC, immunofluorescence, MLSMR starter and 10KST1 sets (AID 487;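 active = visually confirmed hit in the image check and inhibition above 20%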;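 as to inhibition: signal is fraction of cell area covered by stained E-selectin grains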;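 as to nuclei count: 100% = median nuclei count of all wells on the same plate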). Conditions: HUVEC TNFalpha-induced E-selectin immunofluorescence imaging, at 2 µM; inhibition: stronger effect = higher value; nuclei count: measured here: cell number, toxicity.
The target of test [4] is Voltage-gated potassium channel subunit beta-2 (Rattus norvegicus) (UniProt P62483). Briefly: KvBeta enzyme negative modulators, primary screen, biochemical, NADPH fluorescence (AID 622;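 active = fluorescence slope higher than the sample average by over 3 SD, cut at about -0.22 in these data, passing the limit was not always enough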;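 also: slope of raw intensity against log time taken from 70 to 1610 s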). Conditions: recombinant KvBeta, 4-cyanobenzaldehyde reduction, at 10 µM, stronger effect = higher value.
The target is the same in test [5]. Briefly: KvBeta positive modulators, primary screen, biochemical, NADPH fluorescence (AID 623;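 active = NADPH fluorescence slope more negative than the mean of all samples by about 3 SD, 99.7% confidence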;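 also: fluorescence intensity change per second fitted from 20 to 320 s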). Conditions: Recombinant KvBeta, NADPH fluorescence decrease slope, 10 min; at 10 µM; stronger effect = lower value.
Test [6] deals with Alpha-2C adrenergic receptor (Homo sapiens) (UniProt P18825). Briefly: modulators of alpha2C/GIRK thallium flux, primary screen, cell-based, HEK293 alpha2C/GIRK1/2 (AID 624).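 Also: slope of fluorescence ratio to pre-addition baseline per second over 15 to 24 s.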 Conditions: thallium flux BTC fluorescence, at 10 µM, actives lie on both sides.
A short description of test [7]: inhibitors of Sendai virus-induced IRF3 signaling, primary screen, TLR/RLR signaling modifier project, cell-based, Sendai virus stimulus, luciferase, 10K MLSCN set (AID 602276;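 active = inhibition at or above 50% at 10 µM; inactive = inhibition below 50%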;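 also: firefly luciferase from ISG56 promoter only with Renilla not read in this screen; 0% = Sendai virus plus DMSO and 100% = medium plus DMSO without virus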). Conditions: HEK293 RL24 IRF3 luciferase reporter, at 10 µM, stronger effect = higher value. Background: In a reporter assay the amount or activity of a reporter protein is the signal.
Test [8] is described as follows: inhibitors of poly I:C-induced TLR3 signaling, primary screen, cell-based, poly I:C stimulus, luciferase, 10K MLSCN set (AID 602277;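 active = inhibition of the reporter signal at or above 50%; inactive = inhibition below 50%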). Conditions: HEK293-TLR3 RL24 IRF3 luciferase reporter, at 10 µM, stronger effect = higher value.

Each structure is given as a SMILES string. Calls of active or inactive are those of the source.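 The calls were made as follows, unless noted: active = fluorescence slope after compound addition differing from the mean of all screened samples at 99.7% confidence, in either direction; inactive = the rest.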

The inhibition is the drop in the measured response relative to a control, in per cent.

Chain of Voltage-gated potassium channel subunit beta-2 (Rattus norvegicus) (P62483 whole entry, looked up): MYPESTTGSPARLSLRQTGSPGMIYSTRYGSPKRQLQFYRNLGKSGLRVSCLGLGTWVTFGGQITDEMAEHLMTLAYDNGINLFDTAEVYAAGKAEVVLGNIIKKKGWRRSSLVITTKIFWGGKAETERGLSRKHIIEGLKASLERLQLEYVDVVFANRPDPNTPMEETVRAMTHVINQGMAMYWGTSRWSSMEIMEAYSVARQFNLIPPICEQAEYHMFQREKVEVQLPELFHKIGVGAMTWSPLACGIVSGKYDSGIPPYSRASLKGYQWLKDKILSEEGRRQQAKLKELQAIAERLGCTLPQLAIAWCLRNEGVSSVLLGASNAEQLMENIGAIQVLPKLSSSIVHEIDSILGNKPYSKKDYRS
Chain of Alpha-2C adrenergic receptor (Homo sapiens) (P18825 whole entry, looked up): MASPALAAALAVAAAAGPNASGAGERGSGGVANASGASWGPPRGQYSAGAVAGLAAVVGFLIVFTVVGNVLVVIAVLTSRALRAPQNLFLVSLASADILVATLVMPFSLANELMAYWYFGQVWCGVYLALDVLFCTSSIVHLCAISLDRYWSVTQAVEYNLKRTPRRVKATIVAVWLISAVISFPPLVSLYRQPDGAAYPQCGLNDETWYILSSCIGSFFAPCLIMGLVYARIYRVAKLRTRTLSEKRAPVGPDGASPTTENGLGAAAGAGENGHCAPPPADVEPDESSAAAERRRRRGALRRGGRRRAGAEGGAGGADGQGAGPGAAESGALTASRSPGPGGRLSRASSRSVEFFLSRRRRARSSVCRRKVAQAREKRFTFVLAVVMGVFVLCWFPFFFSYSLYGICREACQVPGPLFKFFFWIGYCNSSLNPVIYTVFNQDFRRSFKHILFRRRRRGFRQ

With `O=C(O)CC1NC(=O)N(c2ccccc2)C1=O` (centres undefined), in test [1], the cell count came out at 540. Also, the inhibition in test [1] is -4.6% (inactive); in test [3], -106% (inactive); in test [7] it was 16.4% (inactive); in test [8] it was 21.9% (inactive). Moreover, the inhibition of aggregation in test [2] is 5.1% (inactive). The nuclei count in test [2] is 95.5%; in test [3], 114%. Besides, the fluorescence slope in test [4] was -0.599 (inactive). The NADPH fluorescence slope in test [5] was 1.8e-06 (inactive). Moreover, the slope in test [6] is 0.00411 (inactive).
For the molecule `Cc1oc(-c2ccc(Cl)cc2)nc1CS(=O)CC(=O)NCCCN(C)C1CCCCC1` (centres undefined), the cell count in test [1] was found to be 584. In addition, the inhibition is 3.8% (inactive) in test [1], -47% (inactive) in test [3], 15.7% (inactive) in test [7] and 30.4% (inactive) in test [8]. In addition, the inhibition of aggregation in test [2] was -6.2% (inactive). Further, the values for the nuclei count in test [2] and in test [3] were 94.6% and 127%, respectively. Moreover, in test [4], the fluorescence slope is -0.603 (inactive). In addition, the NADPH fluorescence slope in test [5] is 1.3e-05 (inactive). Besides, the slope in test [6] was 0.00462 (inactive).
As for `CCCC(c1nnnn1Cc1ccc(OC)cc1)N1CCN(c2ccccc2OC)CC1` (centres undefined), the cell count in test [1] was 257. For the same molecule, the inhibition was 12.3% (inactive) in test [1], -14.7% (inactive) in test [3], 10.6% (inactive) in test [7] and 23.6% (inactive) in test [8]. The inhibition of aggregation in test [2] was -3.4% (inactive). Further, the nuclei count was 101% in test [2] and 82.7% in test [3]. The fluorescence slope in test [4] was -0.433 (inactive). In test [5], the NADPH fluorescence slope was -0.000141 (inactive). For the same molecule, the slope in test [6] was 0.00492 (inactive).
As to `Cc1ccc(Cc2c(C)nc3c(C(=O)O)cnn3c2C)cc1`, in test [1], the cell count is 327. In addition, the inhibition in test [1] was 7.7% (inactive); in test [3], -4.3% (inactive); in test [7] it was 3.97% (inactive); in test [8] it was 19.3% (inactive). Moreover, the inhibition of aggregation in test [2] is 1.1% (inactive). The nuclei count in test [2] was determined as 108%; in test [3], 105%. For the same molecule, the fluorescence slope in test [4] is -0.376 (inactive). The NADPH fluorescence slope in test [5] is -1.4e-05 (inactive). The slope in test [6] is 0.0026 (inactive).
With `CCOC(=O)c1c(C)[nH]c(C(=O)Cn2c(=O)oc3ccccc32)c1C`, in test [1], the cell count turned out to be 256. For the same molecule, the inhibition is 7.6% (inactive) in test [1], 31.3% (inactive) in test [3], -8.59% (inactive) in test [7] and -12.4% (inactive) in test [8]. Besides, in test [2], the inhibition of aggregation is 17.3% (inactive). The nuclei count was 97.3% in test [2] and 98.7% in test [3]. The fluorescence slope in test [4] was -0.285 (inactive). Further, the NADPH fluorescence slope in test [5] was -6.3e-06 (inactive). Also, the slope in test [6] was 0.00653 (inactive).
`O=C(NCCOC(=O)C1COc2ccccc2O1)C1COc2ccccc2O1` (centres undefined): the cell count in test [1] came out at 357. Further, the inhibition in test [1] was -2.1% (inactive); in test [3], -99.1% (inactive); in test [7], -2.25% (inactive); in test [8], 19.3% (inactive). Moreover, the inhibition of aggregation in test [2] is -2% (inactive). Further, the nuclei count in test [2] came to 106%; in test [3], 128%. Besides, the fluorescence slope in test [4] was -0.48 (inactive). For the same molecule, the NADPH fluorescence slope in test [5] was -3.8e-05 (inactive). In addition, the slope in test [6] was 0.00608 (inactive).
On to `COc1ccccc1NC(=O)c1cc2n(n1)C(C(F)(F)F)CC(c1ccc3c(c1)OCO3)N2` (centres undefined), for which the cell count in test [1] was found to be 479. In addition, the inhibition was 2.4% (inactive) in test [1], -14.9% (inactive) in test [3], -5.6% (inactive) in test [7] and -16.2% (inactive) in test [8]. Also, in test [2], the inhibition of aggregation was 5.1% (inactive). In addition, the nuclei count was determined as 109% in test [2] and 110% in test [3]. Further, the fluorescence slope in test [4] was -0.629 (inactive). In addition, in test [5], the NADPH fluorescence slope is 6.1e-06 (inactive). Further, in test [6], the slope is 0.00604 (inactive).
Take `Cc1ccnc(NC(=O)C2CCC(CNc3c(N4CCCC4)c(=O)c3=O)CC2)c1` (centres undefined): the cell count in test [1] was found to be 544. Further, the inhibition in test [1] was 4.4% (inactive); in test [3], -31.3% (inactive); in test [7], 4.3% (inactive); in test [8], 18.4% (inactive). Moreover, in test [2], the inhibition of aggregation was -2.5% (inactive). For the same molecule, the nuclei count amounted to 113% in test [2] and 98.8% in test [3]. Also, the fluorescence slope in test [4] is -0.598 (inactive). Further, the NADPH fluorescence slope in test [5] was -2.9e-05 (inactive). In addition, in test [6], the slope is 0.00671 (inactive).
As to `CCN1CCN(C(=O)C2CCN(C(=O)c3cc4sccc4n3CC)CC2)CC1`, the cell count in test [1] stood at 642. The inhibition was -12.2% (inactive) in test [1], -25.4% (inactive) in test [3], 12.4% (inactive) in test [7] and 45.3% (inactive) in test [8]. The inhibition of aggregation in test [2] is 4.1% (inactive). Besides, the nuclei count in test [2] is 85.3%; in test [3] it was 115%. Also, in test [4], the fluorescence slope was -0.556 (inactive). Moreover, in test [5], the NADPH fluorescence slope is -4.1e-05 (inactive). The slope in test [6] was 0.00649 (inactive).
Take `COCCn1c(SCC(=O)N(C(C)C)C(C)C)nnc1-c1cc2ccccc2cc1O`: the cell count in test [1] turned out to be 362. Besides, the inhibition is 0% (inactive) in test [1], -1% (inactive) in test [3], 11.9% (inactive) in test [7] and 20.1% (inactive) in test [8]. In test [2], the inhibition of aggregation is 25.9% (inactive). For the same molecule, the nuclei count came out at 88.5% in test [2] and 97.7% in test [3]. Moreover, the fluorescence slope in test [4] is -0.366 (inactive). Also, the NADPH fluorescence slope in test [5] was 1.3e-05 (inactive). In addition, the slope in test [6] was 0.00457 (inactive).
For `CCc1nn(CC(=O)N2CCN(Cc3ccc4c(c3)OCO4)CC2)c(=O)c2cc3occc3n12`, the cell count in test [1] was 341. Also, the inhibition in test [1] is 1.7% (inactive); in test [3], -0.9% (inactive); in test [7] it was -5.95% (inactive); in test [8] it was -24.9% (inactive). In test [2], the inhibition of aggregation is -11.1% (inactive). The nuclei count in test [2] was found to be 90.2%; in test [3], 105%. Besides, the fluorescence slope in test [4] is -0.353 (inactive). Also, in test [5], the NADPH fluorescence slope is -1.6e-05 (inactive). In addition, the slope in test [6] was 0.00432 (inactive).
Turning to `CCn1nccc1C(=O)Nc1cc(Cl)ccc1Cl`, the cell count in test [1] worked out at 633. Moreover, the inhibition is 8.3% (inactive) in test [1], 22.2% (inactive) in test [3], 1.68% (inactive) in test [7] and 15.9% (inactive) in test [8]. For the same molecule, in test [2], the inhibition of aggregation was 6.7% (inactive). Also, the nuclei count in test [2] amounted to 57.3%; in test [3], 106%. For the same molecule, the fluorescence slope in test [4] is -0.385 (inactive). For the same molecule, the NADPH fluorescence slope in test [5] is -5e-05 (inactive). Further, the slope in test [6] is 0.00378 (inactive).
For the molecule `CCN(CC)S(=O)(=O)c1ccc(F)c(C(=O)NCCC(C)C)c1`, the cell count in test [1] was determined as 497. The inhibition is -22% (inactive) in test [1], -22.3% (inactive) in test [3], -18.3% (inactive) in test [7] and -20.2% (inactive) in test [8]. Moreover, the inhibition of aggregation in test [2] is 37.4% (inactive). For the same molecule, the figures for the nuclei count in test [2] and in test [3] were 79.2% and 99.2%, respectively. In addition, the fluorescence slope in test [4] is -0.353 (inactive). Besides, the NADPH fluorescence slope in test [5] was -1.6e-05 (inactive). Also, the slope in test [6] is 0.00438 (inactive).
Regarding `COc1ccc(OCC(=O)N2CC3(C)CC2CC(C)(C)C3)cc1` (centres undefined), the cell count in test [1] amounted to 403. Further, the inhibition is -0.6% (inactive) in test [1], -55.8% (inactive) in test [3], 20% (inactive) in test [7] and 26.7% (inactive) in test [8]. In addition, in test [2], the inhibition of aggregation is -6.4% (inactive). Moreover, the nuclei count in test [2] amounted to 122%; in test [3], 97.4%. Besides, the fluorescence slope in test [4] is -0.495 (inactive). In test [5], the NADPH fluorescence slope is -6.6e-06 (inactive). For the same molecule, the slope in test [6] was 0.004 (inactive).

The values are drawn from PubChem BioAssay.
